Assay outcomes (PubChem)
Rows were chosen to be rich in hits. Some 2.3% of all compounds tested hit in one or more screens of this group.
MITF TRPM1 inh: MITF TRPM1 promoter inhibition in SK-MEL-5 cells. SK-MEL-5 TRPM1 promoter luciferase, 24 h. inhibition, % at 12.5 µM. 330,000 compounds, 0.83% hits. AID 488899;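 active = mean inhibition across replicates of 60% or more, whatever share of single replicates reaches that level; inconclusive = some that reach 60%, reason not given; inactive = mean inhibition across replicates below 60%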
Gli-Sufu antag: blocks Gli-Sufu signaling in a luciferase reporter | 340,000 compounds, 0.74% hits | inhibition, % at 5 µM | Sufu-KO-LIGHT fibroblasts, Gli luciferase reporter luminescence;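 active = inhibition above about 55%, limit read from the data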;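 note: 0% = DMSO-treated cells and 100% = wells with medium but no cells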
EBV LMP1 NFkB: Epstein-Barr LMP1 NF-kappaB reporter inhibition | LMP1-induced NF-kappaB luciferase reporter cells, luminescence | inhibition, % at 12.5 µM | 350,000 compounds, 0.69% hits | AID 504558; in the data active = inhibition above about 41%; inconclusive = no clear call, values can overlap the other calls;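 note: 0% = neutral control wells and 100% = reference inhibitor control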
697 NFkB inh: lowers PMA/ionomycin-induced NF-kB signal in 697 B cells; 697 B-cell NF-kB luciferase reporter, 16 h; inhibition, % at 4 µM; 330,000 compounds, 0.33% hits; AID 435022; in the data active = inhibition above about 35%
Shn3 3UTR inh: inhibitors of Schnurri-3 3'UTR reporter in osteoblasts | Clone20 osteoblast Shn3 3'UTR firefly luciferase, 24 h | inhibition, % at 12.5 µM | 360,000 compounds, 0.52% hits;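 active = mean inhibition of at least 75% with every replicate also reaching 75%; inconclusive = mean inhibition at least 75% but some replicate below; inactive = mean inhibition below 75%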;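 note: 0% = median of neutral control wells and 100% = pilot-screen positive control compound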
Jurkat NFkB inh: inhibitors of the PMA/ionomycin-induced NF-kB reporter in Jurkat cells; PMA/ionomycin-induced NF-kB luciferase reporter, luminescence; inhibition, % at 4 µM; 330,000 compounds, 0.53% hits; AID 435003; in the data active = inhibition above about 50%
Gli antag conf: Gli-SUFU antagonism confirmation, single concentration | shares compounds with Gli-Sufu antag | Sufu-KO-LIGHT cells, Gli luciferase reporter, luminescence | inhibition, % at 5 µM | 2,500 compounds, 40% hits;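 active = mean inhibition at 5 µM reaching about 45%, limit read from the data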;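 note: plate controls were DMSO-treated cells for no effect and wells lacking cells for full effect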
Gli cytotox: counter-screen for Gli-SUFU antagonists: cytotoxicity. shares compounds with Gli-Sufu antag. Sufu-KO-LIGHT cells cytotoxicity, ATP luminescence. cytotoxicity, % at 5 µM. 2,500 compounds, 32% hits. AID 651994;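 active = mean cytotoxicity at 5 µM above about 25%, limit read from the data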;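 note: cells exposed to compound overnight for roughly 16 to 18 hours; plate controls were DMSO wells with cells for no effect and medium without cells for full effect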
Wnt3a cs: Wnt3a reporter inhibition counter-screen; AID 651995; inhibition, % at 6.25 µM; 2,500 compounds, 20% hits; shares compounds with Gli-Sufu antag; Wnt-LIGHT cells, Wnt3a-driven luciferase reporter, luminescence;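 active = mean inhibition above about 25%, limit read from the data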
* marks the source's active call; other numbers are inactive results; u = inconclusive; x = not tested or not shown.

SMILES	MITF TRPM1 inh	Gli-Sufu antag	EBV LMP1 NFkB	697 NFkB inh	Shn3 3UTR inh	Jurkat NFkB inh	Gli antag conf	Gli cytotox	Wnt3a cs
O=C(NCCCn1ccnc1)/C(=C\c1ccccc1Cl)NC(=O)c1ccccc1	4.0	-4.9	-4.3	-8.3	10.8	2.5	x	x	x
CCc1c(C(=O)Nc2ccccc2)c(C)[nH]c(=S)c1C#N	11.3	-2.1	-4.7	5.8	5.1	-15.4	x	x	x
COc1ccc(S(=O)(=O)N2CCOCC2)cc1C(=O)N1CCCC1	4.0	60.9*	-1.9	1.3	8.3	-3.0	20.4	9.6	-3.1
O=C(COc1ccc(Cl)cc1)NCCCNC(=O)c1cccnc1	-14.6	-7.8	-8.5	-15.5	-4.7	-11.9	x	x	x
N#Cc1c(/N=C/c2ccc(Br)s2)sc2c1CCC2	-40.7	18.4	-10.3	x	-14.1	x	x	x	x
O=C(O)c1ccc(N=Nc2c(O)[nH]c3ccc(Br)cc23)cc1	-66.5	-68.5	-40.8	-194.7	-36.1	-15.4	x	x	x
CCC(Sc1ccccn1)C(=O)Nc1cccc([N+](=O)[O-])c1 (stereo not drawn)	7.5	1.2	3.2	1.0	-3.7	3.7	x	x	x
COc1ccc(-c2cc(C)nc3c(-c4ccccc4)cnn23)cc1	-16.8	-74.2	-29.5	x	-21.3	x	x	x	x
CCOc1ccc(N(C)C(=O)CCc2nnc3ccc(N4CCCCC4)nn23)cc1	6.7	59.4*	-2.0	-21.0	8.6	-2.2	25.2	9.4	-13.8
CC[C@H](C)[C@@H](C(=O)NCCCCCCCCCCC(=O)N1CCN(C(=O)OC(C)(C)C)CC1)n1cc(CCCCCNC(=O)OC(C)(C)C)nn1	64.9*	56.9*	19.5	-54.6	89.4*	43.1	68.2*	14.9	37.1*
Cc1ccccc1NC(=O)Cc1c[nH]c2ccccc12	12.4	55.2*	-9.3	14.0	-1.6	-4.2	18.4	18.0	-36.6
COC(=O)c1cc(S(=O)(=O)N2CCC(c3cc(OC)ccc3OC)C2)c[nH]1 (stereo not drawn)	14.7	52.4	16.6	-38.2	78.6	21.5	44.9	27.8*	5.5
COc1ccc(N2CC(O)(c3ccc(OC(F)F)cc3)[N+]3=C2CCCC3)cc1 (stereo not drawn)	3.5	12.7	0.4	-37.3	17.5	-14.8	x	x	x
COC(=O)Cc1ccc(NC(=O)c2ccccc2Cl)cc1	-15.2	-9.2	-7.6	34.3	1.2	-1.5	x	x	x
CC(=NNC(=O)c1ccncc1)c1ccccc1Cl	-10.3	7.5	22.6	x	7.4	x	x	x	x
Cc1ccc2cc(CN(Cc3cccs3)Cc3nnnn3CC3CCCO3)c(=O)[nH]c2c1 (stereo not drawn)	9.9	0.7	0.8	19.9	-23.0	-4.8	x	x	x
COc1ccc(NC(=O)CSc2nc3ccccc3c3nc4ccccc4n23)cc1	7.0	-1.5	7.5	x	8.7	x	x	x	x
COc1ccc([N+](=O)[O-])cc1N(CC(=O)NC1CCCC1)S(C)(=O)=O	-1.2	1.6	-3.5	11.0	14.0	-10.4	x	x	x
CCc1ccc(NC(=O)C2CCN(C(=O)N3CCOc4ccccc43)CC2)cc1	x	-0.1	-10.0	8.2	20.3	-8.6	x	x	x
Cc1ccnc(NC(=O)CCC(=O)N(CC(=O)NCc2ccc(F)cc2)Cc2ccco2)c1	8.5	62.8*	-1.5	-9.9	-14.1	-21.0	14.7	7.9	-6.2
O=C(COC(=O)c1cccnc1Nc1ccccc1F)NCCN1C(=O)CSC1=O	1.0	50.5	-7.9	23.8	4.3	-1.8	20.4	-2.5	-30.8
Cc1ccnc(NC(=O)c2cccc(NC(=O)Cc3ccccc3)c2)c1	-10.2	94.7*	-20.5	9.7	-16.6	-11.8	3.0	25.1*	-16.4
Nn1cnnc1SCC(=O)Nc1ccc(C2CCCCC2)cc1	-24.5	-32.2	-1.3	-49.4	-23.7	-19.5	x	x	x
NC(=O)c1cccc(NC(=O)Nc2ccc(Cl)cc2)c1	-77.2	-18.2	-21.1	-26.7	-36.8	-53.6	x	x	x
CC(=O)c1c(C)[nH]c(C(=O)OCC(=O)Nc2cc(Cl)ccc2[N+](=O)[O-])c1C	26.8	5.1	21.0	-10.5	3.9	4.8	x	x	x
SMILES	MITF TRPM1 inh	Gli-Sufu antag	EBV LMP1 NFkB	697 NFkB inh	Shn3 3UTR inh	Jurkat NFkB inh	Gli antag conf	Gli cytotox	Wnt3a cs
COc1ccc(C2CC(c3ccccc3)=NN2S(=O)(=O)c2ccc(C)cc2)c(OC)c1 (stereo not drawn)	4.0	51.0	-3.0	-10.0	51.1	-22.9	34.1	37.4*	-8.8
CCN(Cc1ccccc1)Cc1ccc(OCc2ccccc2)cc1	-1.9	59.0*	3.3	0.2	-21.9	-22.8	2.4	20.0	-16.7
CCN(CC)S(=O)(=O)c1ccc(C)c(NC(=S)N2CCN(C/C=C/c3ccccc3)CC2)c1	51.8	65.7*	25.9	-18.0	88.0*	28.8	39.4	31.2*	-8.0
Cn1c(N2CCCC2)nc2c1c(=O)n(Cc1ccc(F)cc1)c(=O)n2C	1.3	53.3	-7.3	-0.3	28.1	4.4	12.4	2.2	-19.6
COc1ccc(OC)c(C(=O)Cn2cnc3ccccc3c2=O)c1	-9.9	2.1	-2.2	6.1	-3.2	4.6	x	x	x
O=C(c1ccncc1)N1CCCC(N2CCN(c3cccc(C(F)(F)F)c3)CC2)C1 (stereo not drawn)	10.4	11.9	9.1	-26.3	13.4	-4.3	x	x	x
COc1cc(OC)c(OC)cc1/C=N/Nc1ccc(Cl)nn1	-0.5	9.4	-8.3	x	-2.1	x	x	x	x
CCOC(=O)c1c(C)[nH]c(C)c1S(=O)(=O)NCCN1CCN(c2ccccc2F)CC1	19.0	67.0*	2.3	7.6	0.6	27.9	20.9	12.2	-16.7
O=C(O)CSc1nnc(-c2ccc3c(c2)OCO3)o1	-6.4	2.5	1.1	22.6	-12.8	1.4	x	x	x
COc1ccc(C(CC(=O)O)NC(=O)c2cccs2)cc1 (stereo not drawn)	4.7	3.4	8.9	15.5	-6.0	0.4	x	x	x
Cc1cc(C)nc(NS(=O)(=O)c2ccc(NC(=O)c3snnc3C)cc2)n1	-2.7	x	-6.3	11.5	-16.1	5.2	x	x	x
CC1=C(C(=O)Nc2ccccc2F)C(c2ccsc2)C2=C(CC(c3ccccc3)CC2=O)N1 (stereo not drawn)	15.4	-7.5	1.7	4.8	2.3	-4.5	x	x	x
OC[C@@H]1[C@@H](c2ccccc2)C(c2ccccc2)=NN1c1ccccc1	8.3	-2.9	-3.4	-7.6	0.8	x	x	x	x
